Pf growth 48h – Primary qHTS for delayed death inhibitors of the malarial parasite plastid, 48 hour incubation; AID 504832, 2011; Potency, µM (series often up to 28.7 µM), for inactives: top-dose activity change, negative = inhibition, hits mostly inhibitors; P. falciparum luciferase growth in erythrocytes, 48 h; hit rate 5.9% among 310,000; also: % is scaled to controls: 0 for no effect and ±100 for the full control effect
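Luciferase-expressing P. falciparum in infected erythrocytes (2% hematocrit, 0.1% parasitemia final) in RPMI 1640/0.5% Albumax were exposed to compound for 48 hours at 37 C, 5% CO2; growth read as luminescence.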
AMA1 RON2 block – qHTS for Inhibitors of AMA1-RON; Towards Development of Antimalarial Drug Lead: Primary Screen; Plasmodium falciparum AMA1 (3D7) - RON2 peptide interaction; AlphaScreen AMA1-biotinylated RON2 peptide binding; Potency, µM (series often up to 58.2 µM), for the others: top-dose activity change, negative = inhibition, hits mostly inhibitors; hit rate 0.2% among 360,000;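 also: 0% = vehicle wells and -100% = peptide control; nearly all actives have a fitted effect of over 45% in size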
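AMA1 (3D7) with his tag at 25 nM final met compounds first, then biotinylated RON2 peptide at 25 nM; detection used donor plus acceptor beads, 10 µg/mL apiece, read by AlphaScreen after 30 min at room temperature.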
SARS PLpro yeast – qHTS of Yeast-based Assay for SARS-CoV PLP; S. cerevisiae expressing SARS-CoV PLpro, growth rescue; Potency, µM (top dose mostly 32.9 µM), for inactives: at the highest dose activity, positive = growth rescue, actives largely listed as activators; hit rate 0.19% among 330,000; AID 485353, 2010; calls by dose curve; also: 0% is about no effect; nearly all actives have a fitted effect of over 55% in size
Pf growth 96h – Primary qHTS for delayed death inhibitors of the malarial parasite plastid, 96 hour incubation; P. falciparum luciferase reporter growth, 96 h; Potency, µM (highest dose often 28.7 µM), without a hit: top-dose activity change, negative = inhibition, hits mostly inhibitors; hit rate 6.9% among 320,000; also: % is scaled to controls: 0 for no effect and ±100 for the full control effect
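Infected RBCs, 2% Hct / 0.05% parasitemia final; luciferase-reporter P. falciparum; cpd 96 h, 37 C, 5% CO2; luciferase detection reagent; luminescence.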
Active calls of the source: *; u = inconclusive; x = no result given; ! = a repeat was not active; [ ] = another dose, or the depositor's remark. Only some compounds are listed: those with a hit (about 9.4% of all), similar ones and a draw of the others. Unless noted, calls follow the shape of the dose curve; as a rule, active = well fitted curve in the direction sought with a large enough effect; inconclusive = small, poorly fitted or top-dose-only effect, or another doubt; inactive = no such curve, though single readings can be large; an effect the other way counts as inactive or inconclusive. Potency is read from the fitted curve at half-maximal effect.

SMILES	Pf growth 48h	AMA1 RON2 block	SARS PLpro yeast	Pf growth 96h
FC(F)(F)c1cc(-c2ccco2)nc(NCc2ccccc2)n1	u	29%	-17%	u
CC(Oc1ccc2c(-c3ccccc3)cc(=O)oc2c1)C(=O)NCC1CCC(C(=O)O)CC1 (stereo not drawn)	5.2µM*!	10%	6%	3.3µM*
COc1ccccc1C(=O)N=C1SC2CS(=O)(=O)CC2N1c1ccccc1 (stereo not drawn)	23%	11%	1%	u
S=C1CSc2ccccc2N1	-18%	10%	-1%	u
Cc1ccc(C)c(NC(=S)NC(NC(=O)OCc2ccccc2)C(Cl)(Cl)Cl)c1 (stereo not drawn)	u	18%	-14%	9.3µM*
Nc1cc(=O)[nH]c(SCC(=O)Nc2cc(S(=O)(=O)N3CCCCCC3)ccc2Cl)n1	x	-4%	-7%	x
O=C(NN=C1CCN(Cc2ccccc2)CC1)c1cc2ccccc2cc1O	u	4%	14%	u
CCOc1ccccc1NC(=O)NC1Cc2ccccc2C1	u	-1%	1%	8.3µM*
CN(C)c1ccc(-c2cc(O)c3ncccc3c2)cc1	3.7µM*	x	-3%	5.2µM*
COc1ccc(NC(=O)CCCN2C(=O)/C(=C\c3ccco3)SC2=S)cc1	8%	-11%[11.6 µM]	-18%	5.2µM*
CCO[C@H]1OC(C(=O)N2CCN(Cc3ccccc3)CC2)=C[C@@H](C)[C@@H]1CCCO	4%	-3%	1%	0%
Oc1ccccc1C1=Nc2ccccc2N=C(c2ccco2)C1	-4%	-5%	-7%	6%
COc1cccc(-c2nn(-c3ccccc3)cc2CO)c1	99%	28%	x	x
CC(=O)c1ccc(N2CCN(C(=O)c3cc(-c4ccncc4)nc4ccc(Br)cc34)CC2)cc1	13µM*	0%	-4%	-15%
Cc1ccccc1NC(=S)N1CCC(NC(=O)c2ccco2)CC1	9%	-4%	-3%	3.3µM*
O=S(=O)(NCCOCC(F)(F)F)c1ccc2oc3ccccc3c2c1	12µM*	-7%	-22%	0%
CSc1cccc(NC(=S)N(CCC(C)C)C2CCN(C(C)C)CC2)c1	u	2%	13%	u
COc1ccc(NC2CCCN(C(=O)Cn3ccc(C)n3)C2)cc1OC (stereo not drawn)	-15%	-20%	-2%	5.2µM*
CCCCNC(=O)C(CC)(ONc1ccccc1C(F)(F)F)c1ccccc1OC (stereo not drawn)	10µM*	u	-14%	u
COc1ccc2c(c1OC)C(=O)N1C2SC[C@H]1C(=O)NC1CCCCC1 (stereo partly drawn)	-8%	-3%	-4%	38%
CC(/C=N/NC(=O)c1nnn(-c2nonc2N)c1C)=C\c1ccccc1	49%	1%	-4%	u
COc1ccc2c(c1)C(NC(=O)C(F)(F)F)CC2=O (stereo not drawn)	23%	4%	0%	11%
CC(C)CC(=O)Nc1ccccc1N1CCN(c2ccc(F)cc2)CC1	u	-13%	2%	-4%
Clc1ccc(-c2nnc(-c3ccccc3Cl)o2)cc1	81%	-23%	5%	-23%
Cc1nn(C)c(C)c1CCC(=O)N1CCCC(Nc2ccc(C(C)C)cc2)C1 (stereo not drawn)	-21%	-11%	x	6%
SMILES	Pf growth 48h	AMA1 RON2 block	SARS PLpro yeast	Pf growth 96h
COc1ccc(OC)c(C2C3CN(C(C)C)CC=C3C(C#N)=C(N)C2(C#N)C#N)c1 (stereo not drawn)	u	-5%	5%	u
COCc1ccc(C(=O)N2CCCCC2C(=O)Nc2ccc(-n3nc(C)cc3C)cc2)o1 (stereo not drawn)	-11%	11%	12%	12µM*
Cc1cc(NC(=O)COC(=O)C2COc3ccccc3O2)no1 (stereo not drawn)	38%	-7%	19%	10µM*
Cc1ccc(NC(=O)CNc2cccc(S(=O)(=O)N3CCOCC3)c2)cc1F	10µM*	7%	0%	6.6µM*
CCOc1ccc(-n2c(Cc3cc(=O)[nH]c(=O)[nH]3)nnc2SCC(=O)NC2CCCC2)cc1	x	10%	-2%	10µM*
COc1ccccc1CNS(=O)(=O)c1ccc(-n2cnnn2)c(OC)c1	6%	3%	1%	9.3µM*
O=C(O)CSc1nc(-c2ccccc2)nc2c1CCCC2	15%	-11%	1%	6%
COc1ccc(-c2c(C)nn3c(N4CCOCC4)cc(C)nc23)cc1OC	u	-7%	2%	u
O=C(Nc1ccccc1)N1CCC(C(=O)N(Cc2ccco2)Cc2cccs2)CC1	u	9%	2%	1.7µM*
CNC(=O)c1c(N)sc2c1CCCCC2	x	x	2%	10µM*
c1ccc(CNc2nc(N3CCN(Cc4ccccc4)CC3)nc3ccccc23)cc1	5.2µM*	u	-1%	u
Cc1cc2cc(CN(CCCO)S(=O)(=O)c3cccc4nsnc34)c(=O)[nH]c2cc1C	9.3µM*	-5%	0%	-6%
CCOC(=O)N1CCC(NC(=O)C2CCCCN2S(=O)(=O)c2ccc(F)cc2)CC1 (stereo not drawn)	x	-2%	-1%	1µM*
Cn1c(SCC(=O)N2CCCC2)nnc1-c1ccc(S(=O)(=O)N2CCCC2)cc1	-6%	9%	1%	1%
COc1cc2c(cc1OC)-c1cc(Nc3ccc(F)cc3)nc(=O)n1CC2	2.1µM*	2%	-2%	1.2µM*
COC(=O)C1(C)NC(c2ccc(O)cc2)C2C(=O)N(c3ccc(F)cc3)C(=O)C21 (stereo not drawn)	-12%	7%	3%	-25%
COC(=O)C1=CN(Cc2ccc(C)cc2)C=C(C(=O)OC)C1c1cc(OC)c(OC)c(OC)c1	1.5µM*	46%	1%	u
CCCOC(=O)NC(CC)COC(=O)Nc1cccc(C)c1C (stereo not drawn)	6%	15%	-4%	9.3µM*
Cc1ccc(CNC(=O)c2cc3c(=O)n4ccccc4nc3n(CC3CCCO3)c2=N)cc1 (stereo not drawn)	2.6µM*	-1%	-6%	u
O=C1CSC(=S)N1c1ccc(F)c(Cl)c1	u	69%	-6%	12µM*
CN1C(=O)C[N+]([O-])=C(c2ccccc2)c2cc(Cl)ccc21	x	27%	x	x
